In PubChem BioAssay AID652042 (Broad Institute, 2013):
Hit rate of the full screen: of about 1,100 compounds, about 350 (32%) were called active. The list is a sample of the results. Measured potencies and affinities stand elsewhere. A number with no mark means an inactive call. No rule for the calls is given here.

experiment: viability loss in CEM21 cells – cell-based, CellTiter-Glo luminescence, cherry-picked, cytotoxicity control for viral fusion inhibitor project, dose response (AID 652042); details: CellTiter-Glo ATP luminescence, 24 h; series mostly up to 35 µM; activity change, negative = cytotoxicity: at the top concentration

Structure (SMILES) | activity change, negative = cytotoxicity
CCC(C)(C)NC(=O)C(NS(=O)(=O)c1cccs1)c1ccccc1 (stereo not given) | 4.01%
CC(C)OCCCNc1ncnc2c1[nH]c1ccccc12 | -23.4%
CCOC(=O)/C=C1\Nc2ccccc2SC1=O | -1.22%
CCCCCn1c(C(C)NC(=O)CCC)nc2ccccc21 (stereo not given) | 1.39%
Cn1c(=O)n(-c2cccc(Cl)c2)c(=O)c2c3c(sc21)COC(C)(C)C3 | -1.94%
C=CCN([C@@H](CC(C)C)C(=O)OC)S(=O)(=O)N(CC=C)[C@@H](CC(C)C)C(=O)OC | -22.3%
CN1CCc2ccccc2Cc2[nH]c3ccccc3c2CC1 | 2.03%
Cc1sc2ncnc(N3CCN(S(=O)(=O)c4ccc(Br)cc4)CC3)c2c1C | -26.4%
CCc1cccc(NC(=O)C2CCN(S(=O)(=O)c3ccc4c(c3)CC(C)N4C(C)=O)CC2)c1 (stereo not given) | -22%
Cc1ccc2nc(NC(=O)CCCC(=O)O)sc2c1 | 1.57%
Cc1cccc(NC(=O)C2CCN(S(=O)(=O)c3ccc4c(c3)OCCCO4)CC2)n1 | -10.3%
Cc1ccc(Cn2nnnc2CN2CCC(c3nc4ccc(Cl)cc4[nH]3)CC2)cc1 | -15.9%
COc1ccc(CN2CCC(C)(Oc3ccc4c(c3)OCO4)C2)c2ccccc12 (stereo not given) | -16.4%
CCN(C[C@H]1N[C@@](CC)(C(=O)OC)[C@H]2C(=O)N(Cc3ccccc3)C(=O)[C@@H]12)C(=O)Nc1ccc(OC)cc1 | 2%
COC(=O)[C@@]1(C)[C@H]2C(=O)N(Cc3ccccc3)C(=O)[C@H]2[C@H]2CN=C(SCc3ccc(Cl)cc3)N21 | -14.2%
CCN1C(=O)[C@H]2[C@@H](c3ccc(C)cc3)N3C(=O)N(c4cccc(Cl)c4)C(=O)[C@@]3(CC)[C@H]2C1=O | 4.5%
CS(=O)(=O)N(Cc1ccc(Cl)cc1)c1ccc(C(=O)NCCSc2ccccn2)cc1 | -17.6%
CC(=O)c1c(C)[nH]c(C(=O)OCCCCN2C(=O)c3ccccc3C2=O)c1C | -19.4%
CO[C@H]1CN(C)C(=O)c2ccc(NC(=O)C3CC3)cc2OC[C@@H](C)N(C(C)=O)C[C@@H]1C | 0.552%
CCC(=O)Nc1ccc2c(c1)C(=O)N(C)C[C@@H](OC)[C@H](C)CN(C(=O)CC)[C@@H](C)CO2 | -0.847%
CCCC(=O)Nc1ccc2c(c1)OC[C@H](C)N(C(=O)CN(C)C)C[C@@H](C)[C@H](OC)CN(C)C2=O | 1.57%
COCC(=O)N1C[C@@H](C)[C@H](OC)CN(C)C(=O)c2ccc(NC(=O)c3ccc(OC)cc3)cc2OC[C@@H]1C | -0.433%
CO[C@H]1CN(C)C(=O)c2cc(NC(=O)C3CCOCC3)ccc2OC[C@H](C)N(Cc2nccs2)C[C@H]1C | -7.3%
CO[C@H]1CN(C)C(=O)c2ccc(NC(=O)Nc3cccc(F)c3)cc2OC[C@@H](C)N(C(C)=O)C[C@H]1C | 3.06%
CCN(CC)S(=O)(=O)c1ccc(N2CCCC2)c(NC(=O)Cc2cc(OC)c(OC)c(OC)c2)c1 | -0.756%

Structure (SMILES) | activity change, negative = cytotoxicity
O=C(c1cccc(S(=O)(=O)N2CCN(c3ccccc3)CC2)c1)N1CCCC(C(F)(F)F)C1 (stereo not given) | -13.9%
O=C1CCCCC1Sc1nnc(-c2ccc3c(c2)OCO3)o1 (stereo not given) | -4.91%
O=C(CN1C(=O)c2ccccc2S1(=O)=O)c1ccc2c(c1)OCCO2 | -3.96%
Cc1ccccc1S(=O)(=O)NC(=O)C1(C)CCN1C(=O)CCc1ccc(Cl)cc1Cl (stereo not given) | -0.499%
COc1ccc([C@@H]2[C@@H]3C(=O)N(C(C)(C)C)C(=O)[C@@H]3[C@]3(CC(C)C)C(=O)N(c4cccc(F)c4)C(=O)N23)cc1 | -0.051%
COc1ccc(-c2cc(C(=O)NNC(=S)NC(=O)c3c(-c4ccccc4)noc3C)[nH]n2)cc1 | -18.7%
Cc1onc(-c2ccccc2)c1C(=O)Nc1ccc(Br)cc1Cl | -6.29%
CC1(Cc2ccc(Cl)cc2)C(=O)Nc2ccc(S(=O)(=O)NC3CCCCC3)cc21 (stereo not given) | -16.2%
O=C(Nc1cccn(Cc2c(Cl)cccc2Cl)c1=O)c1ccc(Cl)cc1 | -22.3%
CCCCOc1ccc(S(=O)(=O)Nc2cccnc2)cc1 | -6.62%
CCCNC(=O)C[C@@H]1C[C@H]2c3cc(NC(=O)Cc4ccncc4)ccc3O[C@H]2[C@H](CO)O1 | 0.915%
CC1CCN(S(=O)(=O)c2cc(C(=O)N3CCN(c4ccccc4)CC3)ccc2Br)CC1 | -29.4%
COc1ccccc1S(=O)(=O)N[C@H]1CC[C@H](CC(=O)N2CCN(C)CC2)O[C@H]1CO | -2.4%
Cc1ccc(C2CC(=O)c3cnc(N4CCc5ccccc5C4)nc3C2)cc1 (stereo not given) | 0.412%
CN(C)Cc1cn(CC[C@@H]2CC[C@H](N)[C@H](CO)O2)nn1 | -1.13%
O=C(Cc1ccncc1)N[C@H]1CC[C@@H](CCn2cc(-c3ccccc3F)nn2)O[C@@H]1CO | 1.85%
CC[C@@]12C(=O)N(c3ccccc3)C(=O)N1[C@H](c1cccc(C)c1)[C@@H]1C(=O)N(Cc3ccccc3)C(=O)[C@@H]12 | -8.41%
CC(C)(C)n1nnnc1C(c1cccs1)N(Cc1cccnc1)Cc1ccco1 (stereo not given) | -11.5%
CC(C)(C)NC(=O)C(c1ccccc1)N(Cc1cccs1)C(=O)c1csnn1 (stereo not given) | 3.62%
COc1ccc(N2C(=O)N3[C@H](c4ccc(Cl)cc4)[C@@H]4C(=O)N(C5CCCCC5)C(=O)[C@@H]4[C@]3(C)C2=O)cc1 | -13.4%
CCn1ncc(C2=NOC(C(=O)Nc3ccc(C)cc3)C2)c1C (stereo not given) | 3.78%
c1csc(-c2csc3ncnc(NCCCN4CCOCC4)c23)c1 | -3.21%
O=C(C[C@@H]1C[C@@H]2c3cc(NC(=O)C4CCC4)ccc3O[C@@H]2[C@@H](CO)O1)NCC(F)(F)F | 1.57%
CS(=O)(=O)N1CCc2cc(-c3csc(NC(=O)Cc4cccs4)n3)ccc21 | -6.69% [at 16 µM]
CCNC(=O)C[C@H]1CC[C@@H]2[C@@H](COc3ccc(NC(=O)Cc4cccs4)cc3C(=O)N2C)O1 | -2.64%
